Laboratory results as given in PubChem BioAssay (Tox21).
Several values for one entry are separate records, joined by “and”; a condition that tells them apart may be missing. Equal values may be shown once. Inconclusive results are not listed. Where a call stands in place of a potency, no number is given. A structure can be active in one record and inactive in another. Activity calls are given as the source filed them. The call rests on the fitted dose curve; in most records, active means well fitted curve in the direction sought with a large enough effect in the repeat runs; inconclusive means weak or mixed curves; inactive means no such curve, though single readings can be large; an effect the other way counts as inactive or inconclusive.

Test system: not listed separately
Assay: qHTS assay to identify small molecule antagonists of the constitutive androstane receptor (CAR) signaling pathway - cell viability counter screen (AID 1224837); further: nearly all actives have a fitted effect of over 45% in size
Conditions: HepG2-CYP2B6-hCAR viability, CellTiter-Fluor, 23 h, co-treated with 50 nM CITCO; series mostly up to 92.4 µM; activity change, negative = cytotoxicity: at the top concentration
In short: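 Multiplexed cytotoxicity read-out for the CAR antagonist screen: double-stable HepG2-CYP2B6-hCAR cells co-treated with 50 nM CITCO (final) and compound over 15 concentrations, incubated 23 hr, then assessed by CellTiter-Fluor fluorescence.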

Row | Compound | Potency | activity change, negative = cytotoxicity
1 | CCCN(CCC)c1c([N+](=O)[O-])cc(C(F)(F)F)cc1[N+](=O)[O-] | inactive | 
2 | COC(=O)NC(=S)Nc1ccccc1NC(=S)NC(=O)OC | inactive | 
3 | CCC(C)(CC)c1cc(NC(=O)c2c(OC)cccc2OC)on1 | inactive | 
4 | CN(C)[C@@H]1C(=O)C(C(N)=O)=C(O)[C@@]2(O)C(=O)C3=C(O)c4c(O)cccc4[C@@](C)(O)[C@H]3C[C@@H]12 | inactive | 
5 | CCN(CC)CCO | inactive | 
6 | CC1OC(C)OC(C)O1 (configuration not stated) | inactive | 
7 | COc1ccc2c3c1O[C@H]1[C@@H](O)C=C[C@H]4[C@@H](C2)N(C)CC[C@@]341 |  | -4.98% (inactive)
8 | CC(Oc1ccc(Cl)cc1Cl)C(=O)O (configuration not stated) | inactive | 
9 | Nc1c(Cl)c(Cl)nc(C(=O)O)c1Cl | inactive | 
10 | O=C(O)c1ccccn1 | inactive | 
11 | CCCCN(CC)C(=O)SCCC | inactive | 
12 | CCNc1nc(NC(C)(C)C)nc(SC)n1 | inactive | 
13 | Cc1ccc(N)cc1N | inactive | 
14 | NCCc1ccc(O)cc1 | inactive | 
15 | CCCCN(CCCC)SN(C)C(=O)Oc1cccc2c1OC(C)(C)C2 | inactive | 
16 | CCN(CC)c1ccccc1 | inactive | 
17 | O=c1ccc(=O)[nH][nH]1 | inactive | 
18 | CCOC(=O)c1ccccc1C(=O)OCC | inactive | 

Row | Compound | Potency | activity change, negative = cytotoxicity
19 | COC(=O)c1ccccc1C(=O)OC | inactive | 
20 | CN1C(=O)CN=C(c2ccccc2)c2cc(Cl)ccc21 | inactive | 
21 | COC(=O)c1ccccc1N | inactive | 
22 | [N-]=[N+]=[N-] | inactive | 
23 | C=CCO | inactive | 
24 | O=S(=O)(c1ccc(Cl)cc1)c1cc(Cl)c(Cl)cc1Cl | inactive | 
25 | CCCCCOC(=O)c1ccccc1C(=O)OCCCCC | inactive | 
26 | C=C(C)CCl | inactive | 
27 | C1CN2CCN1CC2 | inactive | 
28 | CCOP(=S)(OCC)Oc1cnc2ccccc2n1 | inactive | 
29 | Cc1ccc([N+](=O)[O-])cc1C | inactive | 
30 | CC(C)=C[C@@H]1[C@@H](C(=O)OCc2coc(Cc3ccccc3)c2)C1(C)C | inactive | 
31 | C[C@]12CC[C@H]3[C@@H](CC[C@@]45O[C@@H]4C(O)=C(C#N)C[C@]35C)[C@@H]1CC[C@@H]2O | inactive | 
32 | c1ccc(OP(Oc2ccccc2)Oc2ccccc2)cc1 | inactive | 
33 | O=C1CCCN1 | inactive | 
34 | c1ccc2c(c1)oc1ccccc12 | inactive | 
35 | Cc1cccc([N+](=O)[O-])c1 | inactive | 

Molecular target: Nuclear receptor subfamily 1 group I member 3 (Homo sapiens) (UniProt Q14994)
Sequence (Q14994 whole entry, looked up): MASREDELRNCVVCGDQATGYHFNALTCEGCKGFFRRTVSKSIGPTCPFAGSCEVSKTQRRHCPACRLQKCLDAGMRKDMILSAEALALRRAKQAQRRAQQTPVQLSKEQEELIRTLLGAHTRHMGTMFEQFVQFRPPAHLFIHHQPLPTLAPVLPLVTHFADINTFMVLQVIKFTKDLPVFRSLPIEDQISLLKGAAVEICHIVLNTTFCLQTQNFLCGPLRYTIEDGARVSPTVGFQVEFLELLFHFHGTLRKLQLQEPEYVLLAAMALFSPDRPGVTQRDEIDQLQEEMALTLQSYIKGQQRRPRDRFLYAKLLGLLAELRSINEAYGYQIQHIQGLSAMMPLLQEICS
Assay: qHTS assay to identify small molecule antagonists of the constitutive androstane receptor (CAR) signaling pathway (AID 1224838); further: nearly all actives have a fitted effect of over 40% in size; further: potency means the concentration at half of the fitted maximal effect
Conditions: HepG2-CYP2B6-hCAR luciferase, CITCO-stimulated, 24 h; series mostly up to 92.4 µM; activity, negative = inhibition: at the top concentration
In short: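 Compounds were titrated across 15 concentrations onto HepG2 cells double-stably expressing hCAR and a CYP2B6-2.2kb reporter, together with 50 nM CITCO (final). After 24 h at 37 C, luciferase activity was measured by luminescence.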

Row | Compound | Potency
36 | CCCN(CCC)c1c([N+](=O)[O-])cc(C(F)(F)F)cc1[N+](=O)[O-] | inactive
37 | COC(=O)NC(=S)Nc1ccccc1NC(=S)NC(=O)OC | inactive
38 | CCC(C)(CC)c1cc(NC(=O)c2c(OC)cccc2OC)on1 | inactive
39 | CN(C)[C@@H]1C(=O)C(C(N)=O)=C(O)[C@@]2(O)C(=O)C3=C(O)c4c(O)cccc4[C@@](C)(O)[C@H]3C[C@@H]12 | inactive
40 | CCN(CC)CCO | inactive
41 | O=C(O)c1ccccn1 | inactive
42 | CCCCN(CC)C(=O)SCCC | inactive
43 | Cc1ccc(N)cc1N | inactive
44 | NCCc1ccc(O)cc1 | inactive
45 | CCCCN(CCCC)SN(C)C(=O)Oc1cccc2c1OC(C)(C)C2 | inactive
46 | CCOC(=O)c1ccccc1C(=O)OCC | inactive
47 | COC(=O)c1ccccc1C(=O)OC | inactive
48 | CN1C(=O)CN=C(c2ccccc2)c2cc(Cl)ccc21 | inactive
49 | COC(=O)c1ccccc1N | inactive
50 | [N-]=[N+]=[N-] | inactive
51 | C=CCO | inactive
52 | O=S(=O)(c1ccc(Cl)cc1)c1cc(Cl)c(Cl)cc1Cl | inactive
53 | CCC[N+](=O)[O-] | 8.48 µM (active) and inactive
54 | CCCC1COC(Cn2cncn2)(c2ccc(Cl)cc2Cl)O1 (configuration not stated) | inactive
55 | CCCCCOC(=O)c1ccccc1C(=O)OCCCCC | inactive
56 | C=C(C)CCl | inactive
57 | C1CN2CCN1CC2 | inactive
58 | CCOP(=S)(OCC)Oc1cnc2ccccc2n1 | inactive
59 | Cc1ccc([N+](=O)[O-])cc1C | inactive
60 | CC(C)=C[C@@H]1[C@@H](C(=O)OCc2coc(Cc3ccccc3)c2)C1(C)C | inactive
61 | C[C@]12CC[C@H]3[C@@H](CC[C@@]45O[C@@H]4C(O)=C(C#N)C[C@]35C)[C@@H]1CC[C@@H]2O | inactive
62 | c1ccc(OP(Oc2ccccc2)Oc2ccccc2)cc1 | inactive
63 | O=C1CCCN1 | inactive
64 | c1ccc2c(c1)oc1ccccc12 | inactive

Molecular target: Nuclear receptor subfamily 1 group I member 3 (Homo sapiens) (UniProt Q14994)
Assay: qHTS assay to identify small molecule agonists of the constitutive androstane receptor (CAR) signaling pathway (AID 1224839); further: nearly all actives have a fitted effect of over 15% in size; further: potency means the concentration at half of the fitted maximal effect;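 on activation: HepG2 cells stably carrying human CAR and a CYP2B6 luciferase reporter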
Conditions: HepG2 hCAR CYP2B6-luciferase, agonist mode, 24 h; series mostly up to 92.4 µM; activation: at the top concentration
In short: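 Readout: firefly luciferase luminescence via ONE-Glo. System: HepG2 double-stable for hCAR and CYP2B6-2.2kb. Conditions: 15-point compound titration, PK11195 at 0.75 uM final, 24 h incubation.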

Row | Compound | activation | Potency
65 | CCCN(CCC)c1c([N+](=O)[O-])cc(C(F)(F)F)cc1[N+](=O)[O-] | 14% (inactive) | 
66 | COC(=O)NC(=S)Nc1ccccc1NC(=S)NC(=O)OC |  | inactive
67 | CCC(C)(CC)c1cc(NC(=O)c2c(OC)cccc2OC)on1 | 6.75% (inactive) | 
68 | CN(C)[C@@H]1C(=O)C(C(N)=O)=C(O)[C@@]2(O)C(=O)C3=C(O)c4c(O)cccc4[C@@](C)(O)[C@H]3C[C@@H]12 |  | inactive
69 | CCN(CC)CCO |  | inactive
70 | O=C(O)c1ccccn1 |  | inactive
71 | CCCCN(CC)C(=O)SCCC |  | inactive
72 | Cc1ccc(N)cc1N |  | 53 µM (active)
73 | NCCc1ccc(O)cc1 |  | inactive
74 | CCOC(=O)c1ccccc1C(=O)OCC |  | inactive
75 | COC(=O)c1ccccc1C(=O)OC |  | inactive
76 | CN1C(=O)CN=C(c2ccccc2)c2cc(Cl)ccc21 |  | inactive
77 | COC(=O)c1ccccc1N |  | inactive
78 | [N-]=[N+]=[N-] | -2.51% (inactive) | 
79 | C=CCO |  | inactive
80 | O=S(=O)(c1ccc(Cl)cc1)c1cc(Cl)c(Cl)cc1Cl |  | 30.6 µM (active) and 27.3 µM (active)
81 | CCC[N+](=O)[O-] |  | inactive
82 | CCCC1COC(Cn2cncn2)(c2ccc(Cl)cc2Cl)O1 (configuration not stated) |  | 62.3 µM (active) and 61.1 µM (active)
83 | CCCCCOC(=O)c1ccccc1C(=O)OCCCCC | 6.63% (inactive) | 
84 | C=C(C)CCl |  | inactive
85 | C1CN2CCN1CC2 |  | inactive
86 | CCOP(=S)(OCC)Oc1cnc2ccccc2n1 |  | inactive and 30.6 µM (active)
87 | Cc1ccc([N+](=O)[O-])cc1C |  | inactive
88 | CC(C)=C[C@@H]1[C@@H](C(=O)OCc2coc(Cc3ccccc3)c2)C1(C)C |  | 17.2 µM (active) and inactive
89 | C[C@]12CC[C@H]3[C@@H](CC[C@@]45O[C@@H]4C(O)=C(C#N)C[C@]35C)[C@@H]1CC[C@@H]2O |  | inactive
90 | c1ccc(OP(Oc2ccccc2)Oc2ccccc2)cc1 |  | inactive
91 | O=C1CCCN1 |  | inactive
92 | c1ccc2c(c1)oc1ccccc12 |  | inactive
